We go through 94 compounds from PubChem BioAssay AID1851 (National Center for Advancing Translational Sciences (NCATS), 2009).

Several values for one entry are separate records, joined by “and”; a condition that tells them apart may be missing. Equal values may be shown once. The campaign covered roughly 16,000 compounds. About 5,700 (36%) were called active. Roughly 24% stayed inconclusive and do not appear here. This is one part of the list. A number with no mark means an inactive call. Calls follow the shape of the dose curve; as a rule, active = well fitted curve in the direction sought with a large enough effect; inconclusive = small, poorly fitted or top-dose-only effect, or effect the other way; inactive = no such curve, though single readings can be large or run the other way.
% is scaled to controls: 0 for no effect and ±100 for the full control effect.

Chain of Cytochrome P450 1A2 (Homo sapiens) (P05177 whole entry, looked up): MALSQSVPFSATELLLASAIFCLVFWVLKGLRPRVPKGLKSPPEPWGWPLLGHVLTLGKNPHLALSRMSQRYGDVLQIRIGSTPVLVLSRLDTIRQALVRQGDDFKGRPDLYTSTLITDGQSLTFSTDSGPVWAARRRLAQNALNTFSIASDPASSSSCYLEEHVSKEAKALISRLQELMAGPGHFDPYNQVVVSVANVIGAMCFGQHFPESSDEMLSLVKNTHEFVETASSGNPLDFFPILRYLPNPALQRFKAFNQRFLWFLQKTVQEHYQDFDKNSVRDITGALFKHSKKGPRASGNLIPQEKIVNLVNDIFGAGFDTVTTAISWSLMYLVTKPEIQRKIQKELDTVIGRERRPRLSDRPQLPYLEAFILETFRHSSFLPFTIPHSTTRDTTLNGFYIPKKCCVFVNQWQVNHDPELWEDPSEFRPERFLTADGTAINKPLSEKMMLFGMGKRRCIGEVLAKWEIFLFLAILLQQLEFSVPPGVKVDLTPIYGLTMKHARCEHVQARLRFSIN

This assay has as its target Cytochrome P450 1A2 (Homo sapiens) (UniProt P05177). Kind of assay: Cytochrome panel assay with activity outcomes. Conditions: recombinant CYP, pro-luciferin dealkylation, luminescence, p450-cyp1a2; series mostly up to 57.1 µM; activity, negative = inhibition: at the top concentration.
As for `CCN1C(=O)[C@H]2[C@H]3[C@H](O)[C@H](O)C/C(=N/OCC(C)C)[C@@H]3CC[C@@H]2C1=O`, the activity, negative = inhibition is -10.8% [at 11.4 µM]. For the compound `CCN1C(=O)C(O)(C2COC(C)(C)CC2=O)c2ccccc21` (centres undefined), the “activity, negative = inhibition” value was -22.9%. Regarding `O=C(O)C/C(=C\c1ccccc1)C(=O)O`, the activity, negative = inhibition is -13% [at 11.4 µM].

Consider `O=C(c1ccco1)N1CCC[C@@]2(CCN(Cc3ccccc3)C2)C1`, for which the “activity, negative = inhibition” value is -3.18%. As for `c1ccc2cc(-c3cc(-c4cc(-c5ccc6ccccc6c5)on4)no3)ccc2c1`, the AC50 is 1580 nM (active). In the case of `N#C/C(=C\c1cc(Cl)cc(Cl)c1O)C(=O)NC1CCCCC1`, the concentration at half-maximal activity (AC50) is 5010 nM (active).

In the case of `Cc1ccc(S(=O)(=O)CC#CCOC(=O)c2ccc([N+](=O)[O-])cc2)cc1`, the AC50 was 6310 nM (active). `Cc1nc(NCc2ccco2)c2c3c(sc2n1)CCC3`: the concentration at half-maximal activity (AC50) is 2510 nM (active). For `CN(C)S(=O)(=O)c1nc(Cl)c2[nH]cnc2n1`, the activity, negative = inhibition is 2.44% [at 11.4 µM]. Consider `CC(C)Nc1nc(Oc2ccc(Cl)cc2)cc(C(F)(F)F)n1`, for which the concentration at half-maximal activity (AC50) is 2000 nM (active).

Consider `O=C(Nc1ccc(F)cc1Cl)c1ccc2c(=O)n3c(nc2c1)CCCCC3`, for which the AC50 was 5010 nM (active). Regarding `Cc1cc(C)n2c(SCC(=O)N(C)C3CCS(=O)(=O)C3)nnc2n1` (centres undefined), the “activity, negative = inhibition” value is -4.17%. As to `CSc1nc(Sc2cccc(Cl)c2)c2ccccc2n1`, the AC50 was 355 nM (active). With `O=S(=O)(c1ccccc1)N1CN2CN(C1)CN(S(=O)(=O)c1ccccc1)C2`, the activity, negative = inhibition is -14.9% [at 11.4 µM].

On to `CC(=O)SCC[N+](C)(C)C`, for which the “activity, negative = inhibition” value was -12.4%. As for `CC(C)CO/N=C1/[C@H]2O[C@@H]2[C@@H](O)[C@H]2[C@H]1CCn1c(=O)n(C)c(=O)n12`, the activity, negative = inhibition was 8.17% [at 11.4 µM]. Turning to `COc1ccc(C(=O)NC(=S)NC(C)C)cc1Br`, the AC50 is 3160 nM (active). In the case of `CCn1c2ccccc2c2cnc(N=CN(C)C)c(C#N)c21`, the concentration at half-maximal activity (AC50) is 1410 nM (active).

Take `Cc1cc(-c2ccccc2)[nH]c(=O)c1S(=O)(=O)c1ccc(Cl)cc1`: the “activity, negative = inhibition” value was -18.9%. With `O=C(O)[C@H](Cc1cc(I)c(O)c(I)c1)C1CCCCC1`, the activity, negative = inhibition is -8.77% [at 2.29 µM].

For the compound `CC(=O)Nc1nnc(S(N)(=O)=O)s1`, the AC50 entry is “inactive”.

On to `Cn1c(CN2CCCC2)nc2cc(NC(=O)C3CCCCC3)ccc21`, for which the “activity, negative = inhibition” value was 4.54%. As for `NCCCCN`, the “activity, negative = inhibition” value is -17%. As for `Cc1ccc2nc(Nc3ccccc3O)nc(-c3ccccc3)c2c1`, the AC50 is 1780 nM (active). Still for that read-out and setting: the result for `Cc1ccc(-n2nc(C)c3c2OC(N)=C(C#N)C3c2ccco2)cc1` (centres undefined) reads 8910 nM (active).

On to `Cc1ccccc1Cn1cnc2c(cnn2C(C)(C)C)c1=O`, for which the “activity, negative = inhibition” value is -22.5%. As to `CC[N+](CC)(CC)CCOc1cccc(OCC[N+](CC)(CC)CC)c1OCC[N+](CC)(CC)CC`, the AC50 result was “inactive”.

As for `COc1ccc(N2CCC(CNC(=O)Nc3ccc(OC)cc3OC)C2)cc1` (centres undefined), the AC50 was 12600 nM (active). In the case of `Nc1ccc(Nc2ccccc2)cc1`, the concentration at half-maximal activity (AC50) is 12600 nM (active). In the case of `Oc1ccccc1C(Sc1nc2ccccc2s1)Sc1nc2ccccc2s1`, the half-maximal activity concentration (AC50) is 1260 nM (active). For `O=C(Nc1ccc2c(c1)OCCO2)c1cc2sccc2n1Cc1ccc(F)cc1`, the AC50 is 4470 nM (active). For `N[C@@H](Cc1ccccc1)C(=O)O`, the “activity, negative = inhibition” value is -14% [at 11.4 µM].

Consider `Fc1ccc(Nc2ncnc3ccc(-c4ccoc4)cc23)cc1`, for which the AC50 is 1000 nM (active).

`CCNc1ncc2nc(-c3cc(F)cc(F)c3)c(=O)n(C)c2n1`: the half-maximal activity concentration (AC50) was 2000 nM (active).

Take `CC1CCCN(CCCNC(=O)C2CC(=O)N(c3ccc(F)c(Cl)c3)C2)C1` (centres undefined): the “activity, negative = inhibition” value is -12.8%.

Consider `COc1ccc(CC(=O)O/N=C(\N)Cc2ccc(OC)cc2)cc1`, for which the “activity, negative = inhibition” value is -29.9%. For `O=C(CSc1ccc(Cl)cc1)Nc1cccc(-c2nc3ncccc3o2)c1`, the concentration at half-maximal activity (AC50) is 8910 nM (active). As to `O=S(=O)(O)c1nc2ccccc2n1Cc1ccccc1`, the “activity, negative = inhibition” value was -14.6%.

For the compound `O=C(Nc1cccc2ncccc12)c1ccc(-c2ccc(Br)cc2)o1`, the AC50 was 501 nM (active). Regarding `CCOC(=O)c1ccc(S(=O)(=O)Nc2ccc3cn[nH]c3c2)cc1`, the half-maximal activity concentration (AC50) is 5010 nM (active).

As for `Cc1ccc(/C=N/n2c(-c3cccs3)n[nH]c2=S)cc1`, the half-maximal activity concentration (AC50) is 282 nM (active).

Turning to `CN(Cc1ccco1)c1ncncc1-c1cccnc1`, the concentration at half-maximal activity (AC50) was 5010 nM (active).

`Cc1ccc2nc(SCc3nc4c(cnn4-c4ccccc4)c(=O)[nH]3)[nH]c2c1`: the AC50 is 12600 nM (active). On to `CC(O)(CS(=O)(=O)Cc1ccccc1Cl)C(=O)Nc1cccc(C(F)(F)F)c1` (centres undefined), for which the “activity, negative = inhibition” value is -13.5%. In the case of `CC(C)CCNC1=NCCCCC1`, the “activity, negative = inhibition” value was 11.4%. For the compound `NS(=O)(=O)c1ccc(NCc2ccccc2OCc2ccccc2F)cc1`, the half-maximal activity concentration (AC50) was 14100 nM (active). With `COn1c(SCc2cccc(Cl)c2)nc2ccccc2c1=O`, the AC50 is 1260 nM (active). For `COc1ccc(-c2cc3ccccc3n2CC(O)CNCCO)cc1` (centres undefined), the “activity, negative = inhibition” value is -21.9%. As for `COC(=O)/C(=C\C(=O)c1ccccc1)Nc1cccc(C(F)(F)F)c1`, the half-maximal activity concentration (AC50) is 2240 nM (active). For the compound `CN(C)CCCNC(=O)c1cc2c3ccccc3n(C)c2s1`, the AC50 is 14100 nM (active). On to `Nc1nc(N)c(CCCCc2ccccc2)c(N)n1`, for which the activity, negative = inhibition was -0.16% [at 2.29 µM].

As to `O=C1Nc2cc(C(=O)N3CCOCC3)ccc2SC1N1CCOCC1` (centres undefined), the “activity, negative = inhibition” value is -4.43%. The same measure, in the same setting: the result for `O=C(NCC1CCCO1)c1ccc2c(=O)n(Cc3ccco3)c(SCC(=O)N3CCCC3)nc2c1` (centres undefined) reads -4.77%.

For the compound `Cc1cc2[nH]c(=O)c3ccccc3n2n1`, the AC50 is 1260 nM (active). For the compound `COc1cccc(OC)c1C(=O)NC(=S)N1CCN(c2ccc(C(F)(F)F)cc2[N+](=O)[O-])CC1`, the “activity, negative = inhibition” value is -23.3%. With `O=C(O)[C@@H]1Cc2c([nH]c3ccccc23)[C@@H](CCCCO)N1`, the activity, negative = inhibition was -9.61% [at 2.29 µM]. Take `CCOC(=O)C[n+]1c(C)sc2ccc(OC)cc21`: the AC50 is 14100 nM (active). Turning to `c1ccc(NCCSc2nc3ccccc3s2)cc1`, the AC50 is 501 nM (active).

As for `O=C(O)CCSc1ncnc2nc[nH]c12`, the activity, negative = inhibition is -3.4% [at 11.4 µM]. On to `C[C@H](C(=O)c1ccccc1)[C@@H](c1ccccc1)N1CCOCC1`, for which the “activity, negative = inhibition” value is -14.9% [at 11.4 µM]. Consider `O=C(N/N=C/c1ccc(OCc2ccccc2)cc1)c1cccs1`, for which the AC50 was 3160 nM (active). Take `COc1ccc(C(=O)NNC(=O)Cc2ccc(-c3ccccc3)cc2)cc1OC`: the “activity, negative = inhibition” value is -20.2%. Regarding `O=C(Nc1cccc(-c2nc3ncccc3o2)c1)c1sc2ccccc2c1Cl`, the AC50 was 708 nM (active). For the compound `CC(C)CC(=O)Nc1sc2c(c1C#N)CC(C)(C)NC2(C)C`, the “activity, negative = inhibition” value was -26.2%. Regarding `c1ccc(-c2noc(-c3ccc4ccccc4c3)n2)cc1`, the AC50 was 3160 nM (active). `N#CCCn1c(=O)cnc2cnc(N3CCOCC3)nc21`: the AC50 is 10000 nM (active). In the case of `CCNc1ncc2nc(-c3ccccc3)c(=O)n(C)c2n1`, the AC50 is 398 nM (active).

On to `CC1(C)CCCN(C(=O)N2c3ccccc3Sc3ccccc32)C1`, for which the “activity, negative = inhibition” value is -13.2%. The same measure, in the same setting: the result for `CCOc1ccc(-c2nnn(CC(=O)Nc3cc(OC)ccc3OC)n2)cc1OCC` reads -12.8%; that for `NC(=O)C1=CN([C@@H]2O[C@@H](COP(=O)(O)OP(=O)(O)OC[C@@H]3O[C@H](n4cnc5c(N)ncnc54)[C@@H](OP(=O)(O)O)[C@@H]3O)[C@H](O)[C@@H]2O)C=CC1`, 10.8%; that for `O=C(CCCN1CCC(O)(c2cccc(C(F)(F)F)c2)CC1)c1ccc(F)cc1`, -9.09%. For the compound `CC(C)CC(c1nnnn1C(C)C)N1CCN(c2ccccc2)CC1` (centres undefined), the “activity, negative = inhibition” value was -13.3%. Regarding `COCc1nc2c([nH]1)c(=O)n(C)c(=O)n2CC(C)C`, the AC50 was 12600 nM (active). `O=C(O)C1CCCCC1C(=O)Nc1ccccc1Cl` (centres undefined): the “activity, negative = inhibition” value is -11.2%. As to `CCNc1ncc2nc(-c3ccc(Cl)cc3)c(=O)n(C)c2n1`, the concentration at half-maximal activity (AC50) is 398 nM (active).

For the compound `OCCCCNCc1ccc(OCc2ccccc2Cl)cc1`, the AC50 is 5010 nM (active).

Consider `Cc1cc(/C=N/n2cnnc2)c(C)n1-c1ccc(OCc2ccccc2F)cc1`, for which the AC50 is 12600 nM (active). On to `CC(=O)OC1CCC(OC(C)=O)c2c1n([O-])c(C)c(C)[n+]2=O` (centres undefined), for which the “activity, negative = inhibition” value was -11.4%. In the case of `CCN(CC)C(=O)Cn1cc(/C=C(\C#N)C(=O)N2CCN(c3ccccc3)CC2)c2ccccc21`, the “activity, negative = inhibition” value is -12.4%. As for `COc1ccc(S(=O)(=O)N2CCCN(CC(=O)Nc3ccc(OC)c(Cl)c3)CC2)cc1`, the AC50 was 1410 nM (active). In the case of `CN1CC(c2ccccn2)C2(SC(=S)N(Cc3ccccc3)C2=O)C12C(=O)Nc1ccccc12` (centres undefined), the concentration at half-maximal activity (AC50) was 17800 nM (active). For `O=C(CNC(=O)c1ccccn1)N/N=C/c1ccccc1`, the half-maximal activity concentration (AC50) is 4470 nM (active). As to `COc1ccc(/C=N/NC(=O)CCc2ccccc2)cc1O`, the half-maximal activity concentration (AC50) is 25100 nM (active). For `O=C(N/N=C/c1ccccn1)c1ccco1`, the AC50 was 15800 nM (active). In the case of `CON(C)C(=O)c1nnc2c3ccccc3n(S(=O)(=O)c3ccc(C)cc3)c2n1`, the activity, negative = inhibition is -0.532% [at 11.4 µM] and -0.966% [at 11.4 µM]. `CC(C)CC1NC(=S)N(C2CCCCC2)C1=O` (centres undefined): the “activity, negative = inhibition” value was -15.6%. Consider `CCOC(=O)c1ccc(Nc2nc(-c3cccnc3)nc3ccccc23)cc1`, for which the half-maximal activity concentration (AC50) was 6310 nM (active). As to `CC1=C(C(=O)O)N2C(=O)C(NC(=O)c3ccn(C)n3)C2SC1` (centres undefined), the “activity, negative = inhibition” value was 18.7%. Turning to `Cc1cc(-c2cc(C)c(O)c(C(C)(C)C)c2)cc(C(C)(C)C)c1O`, the AC50 was 631 nM (active). Regarding `CCCCN(C)Cc1c(C)[nH]c2ccc(Cl)cc2c1=O`, the concentration at half-maximal activity (AC50) was 5010 nM (active). With `CCn1c(=O)c2c(nc3n2CCS3)n(C)c1=O`, the “activity, negative = inhibition” value was -29%. With `COc1ccc(C2C(=O)N(CCc3ccccc3)CC(=O)N2C2CCCC2)cc1` (centres undefined), the “activity, negative = inhibition” value was -22.8%. Same read-out and setting: under `c1ccc(CN(CC2=NCCN2)c2ccccc2)cc1` stands -9.28% [at 25.6 µM]; under `OC[C@@H]1O[C@@H](n2cnc3c(NC4CCCCC4)ncnc32)[C@@H](O)[C@H]1O`, -19.5%.
